# Several values for one entry are separate records, joined by “and”; a condition that tells them apart may be missing. Equal values may be shown once. Records with an inconclusive call do not appear. Activity calls are given as the source filed them. Rule for the calls: active = hit-call score of the fitted dose curve at least 0.9, where 1 is the maximum; inconclusive = response in the unintended direction; inactive = score below 0.9.
# Legend:
# [1] = biological target: mouse Peroxisome Proliferator-activated Receptor gamma (PPARg), Pparg (gene 19016) (UniProt P37238); experiment: ATG_mPPARg_XSP1: Attagene TRANS-FACTORIAL Multi-Species (XSP1) HepG2 Assay for mouse Peroxisome Proliferator-activated Receptor gamma (PPARg) (AID 2283802)
# mouse Peroxisome Proliferator-activated Receptor gamma (PPARg), Pparg (gene 19016), sequence (P37238 whole entry, looked up, the tested form may be a part): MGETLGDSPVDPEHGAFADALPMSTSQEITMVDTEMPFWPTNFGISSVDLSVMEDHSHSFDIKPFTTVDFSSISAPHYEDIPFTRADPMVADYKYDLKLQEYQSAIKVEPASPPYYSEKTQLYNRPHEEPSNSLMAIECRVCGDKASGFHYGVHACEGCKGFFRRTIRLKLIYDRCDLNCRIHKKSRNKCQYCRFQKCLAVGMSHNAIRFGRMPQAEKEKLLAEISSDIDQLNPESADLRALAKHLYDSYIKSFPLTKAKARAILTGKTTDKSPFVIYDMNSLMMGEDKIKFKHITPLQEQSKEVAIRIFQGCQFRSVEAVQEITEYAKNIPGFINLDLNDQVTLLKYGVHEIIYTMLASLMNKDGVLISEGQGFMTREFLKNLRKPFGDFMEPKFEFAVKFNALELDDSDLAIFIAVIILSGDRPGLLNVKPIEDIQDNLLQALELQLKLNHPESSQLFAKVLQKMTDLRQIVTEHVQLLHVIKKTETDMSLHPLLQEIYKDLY
# Outline: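 HepG2 cells transiently transfected with GAL4-UAS reporter units driven by mouse PPARg–GAL4 chimera; 3 nM 6-alpha-fluorotestosterone present. After 24 h dosing, reporter mRNA quantified by RT-PCR, fluorescent labelling and capillary electrophoresis; gain of signal versus DMSO.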
# [2] = biological target: Nuclear receptor subfamily 1 group I member 2 (Mus musculus) (UniProt O54915); experiment: ATG_mPXR_XSP1: Attagene TRANS-FACTORIAL Multi-Species (XSP1) HepG2 Assay for mouse Pregnane X Receptor (PXR) (AID 2283803)
# Nuclear receptor subfamily 1 group I member 2 (Mus musculus), sequence (O54915 whole entry, looked up, the tested form may be a part): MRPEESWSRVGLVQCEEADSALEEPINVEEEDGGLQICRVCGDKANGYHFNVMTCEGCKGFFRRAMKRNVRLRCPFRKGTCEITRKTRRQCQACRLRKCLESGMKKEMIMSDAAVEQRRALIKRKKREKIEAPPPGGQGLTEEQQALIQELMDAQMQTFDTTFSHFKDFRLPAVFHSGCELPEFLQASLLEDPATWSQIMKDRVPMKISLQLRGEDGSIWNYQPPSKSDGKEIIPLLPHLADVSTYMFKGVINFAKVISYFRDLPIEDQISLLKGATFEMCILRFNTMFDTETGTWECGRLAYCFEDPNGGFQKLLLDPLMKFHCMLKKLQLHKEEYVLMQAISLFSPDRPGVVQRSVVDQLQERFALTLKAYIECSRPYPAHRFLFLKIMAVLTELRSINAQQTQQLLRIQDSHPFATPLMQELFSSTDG
# Outline: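 Transiently transfected HepG2 cells expressing a receptor-Gal4 chimera drive a GAL4-UAS reporter; 3 nM 6-alpha-fluorotestosterone included. Reporter mRNA read 24 h post-dose by RT-PCR and capillary electrophoresis; gain of signal relative to DMSO.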
# [3] = biological target: human Thyroid hormone Receptor alpha (TRa), THRA (gene 7067) (UniProt P10827); experiment: ATG_hTRa_XSP1: Attagene TRANS-FACTORIAL Multi-Species (XSP1) HepG2 Assay for human Thyroid hormone Receptor alpha (TRa) (AID 2283805)
# human Thyroid hormone Receptor alpha (TRa), THRA (gene 7067), sequence (P10827 whole entry, looked up, the tested form may be a part): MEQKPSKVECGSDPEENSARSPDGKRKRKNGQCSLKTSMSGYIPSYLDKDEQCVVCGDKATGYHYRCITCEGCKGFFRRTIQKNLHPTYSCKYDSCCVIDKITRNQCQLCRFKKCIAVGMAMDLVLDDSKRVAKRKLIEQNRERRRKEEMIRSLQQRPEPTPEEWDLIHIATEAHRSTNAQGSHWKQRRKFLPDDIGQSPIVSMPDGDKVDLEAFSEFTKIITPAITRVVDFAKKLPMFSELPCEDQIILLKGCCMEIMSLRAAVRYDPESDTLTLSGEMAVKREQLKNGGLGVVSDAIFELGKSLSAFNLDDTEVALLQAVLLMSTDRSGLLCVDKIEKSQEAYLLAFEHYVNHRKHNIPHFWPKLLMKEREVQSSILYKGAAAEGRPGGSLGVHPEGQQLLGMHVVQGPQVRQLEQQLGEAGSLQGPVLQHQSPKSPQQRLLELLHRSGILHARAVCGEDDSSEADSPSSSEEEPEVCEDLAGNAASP
# Outline: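 HepG2 cells transiently transfected with GAL4-UAS reporter units expressing chimeric NR-Gal4 proteins, dosed 24 hours with 3 nM 6-alpha-fluorotestosterone present. Reporter mRNA measured by RT-PCR and capillary electrophoresis; gain of signal fitted versus DMSO.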
# [4] = tested on: turtle Thyroid Hormone Receptor, alpha (TRa), gene 101949057; experiment: ATG_trTRa_XSP1: Attagene TRANS-FACTORIAL Multi-Species (XSP1) HepG2 Assay for turtle Thyroid Hormone Receptor, alpha (TRa) (AID 2283806)
# Outline: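 HepG2 cells transiently transfected with GAL4-UAS reporter units and chimeric receptor-Gal4 constructs, with 3 nM 6-alpha-fluorotestosterone present. Reporter mRNA was quantified 24 h after dosing by RT-PCR, 6-FAM labelling and capillary electrophoresis; gain of signal versus DMSO.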
# [5] = biological target: zebrafish Thyroid Hormone Receptor alpha (TRa), thraa (gene 30670) (UniProt Q98867); experiment: ATG_zfTRa_XSP1: Attagene TRANS-FACTORIAL Multi-Species (XSP1) HepG2 Assay for zebrafish Thyroid Hormone Receptor alpha (TRa) (AID 2283807)
# zebrafish Thyroid Hormone Receptor alpha (TRa), thraa (gene 30670), sequence (Q98867 whole entry, looked up, the tested form may be a part): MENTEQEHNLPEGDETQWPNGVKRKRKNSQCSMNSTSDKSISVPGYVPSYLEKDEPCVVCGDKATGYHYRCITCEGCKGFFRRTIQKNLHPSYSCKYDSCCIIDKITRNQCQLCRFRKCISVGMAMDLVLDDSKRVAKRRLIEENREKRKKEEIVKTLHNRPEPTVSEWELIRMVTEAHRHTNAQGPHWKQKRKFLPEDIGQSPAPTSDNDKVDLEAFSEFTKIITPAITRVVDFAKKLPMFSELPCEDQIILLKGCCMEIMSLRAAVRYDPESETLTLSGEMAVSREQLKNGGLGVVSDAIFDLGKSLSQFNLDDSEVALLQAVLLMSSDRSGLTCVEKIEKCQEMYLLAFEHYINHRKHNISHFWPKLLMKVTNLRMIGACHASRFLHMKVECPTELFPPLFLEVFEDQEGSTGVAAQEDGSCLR
# Outline: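 HepG2 cells transiently transfected with GAL4-UAS reporter units including a zebrafish TRa–Gal4 chimera, dosed 24 h with 3 nM 6-alpha-fluorotestosterone present. Reporter mRNA quantified by RT-PCR and capillary electrophoresis; gain versus DMSO.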
# [6] = biological target: human Thyroid hormone Receptor beta (TRb), THRB (gene 7068) (UniProt P10828); experiment: ATG_hTRb_XSP1: Attagene TRANS-FACTORIAL Multi-Species (XSP1) HepG2 Assay for human Thyroid hormone Receptor beta (TRb) (AID 2283808)
# human Thyroid hormone Receptor beta (TRb), THRB (gene 7068), sequence (P10828 whole entry, looked up, the tested form may be a part): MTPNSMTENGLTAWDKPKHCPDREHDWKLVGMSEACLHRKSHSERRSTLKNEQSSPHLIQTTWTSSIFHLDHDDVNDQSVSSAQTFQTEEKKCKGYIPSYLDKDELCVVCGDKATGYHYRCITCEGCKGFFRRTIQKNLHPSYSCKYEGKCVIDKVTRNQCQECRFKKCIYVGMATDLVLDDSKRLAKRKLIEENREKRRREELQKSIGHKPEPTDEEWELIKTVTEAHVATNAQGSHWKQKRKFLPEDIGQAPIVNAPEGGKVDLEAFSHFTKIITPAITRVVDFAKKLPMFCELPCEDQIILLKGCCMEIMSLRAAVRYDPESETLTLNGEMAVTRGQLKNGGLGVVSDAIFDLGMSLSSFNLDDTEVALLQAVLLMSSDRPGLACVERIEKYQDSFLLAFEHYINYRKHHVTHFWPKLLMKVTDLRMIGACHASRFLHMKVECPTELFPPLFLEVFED
# Outline: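 HepG2 cells transiently transfected with reporter units driving GAL4-UAS reporters for chimeric NR-Gal4 proteins; 24 h chemical exposure with 3 nM 6-alpha-fluorotestosterone present. Reporter mRNA quantified by RT-PCR and capillary electrophoresis, gain of signal versus DMSO.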
# [7] = biological target: zebrafish Thyroid Hormone Receptor beta (TRb), thrb (gene 30607) (UniProt Q9PVE4); experiment: ATG_zfTRb_XSP1: Attagene TRANS-FACTORIAL Multi-Species (XSP1) HepG2 Assay for zebrafish Thyroid Hormone Receptor beta (TRb) (AID 2283809)
# zebrafish Thyroid Hormone Receptor beta (TRb), thrb (gene 30607), sequence (Q9PVE4 whole entry, looked up): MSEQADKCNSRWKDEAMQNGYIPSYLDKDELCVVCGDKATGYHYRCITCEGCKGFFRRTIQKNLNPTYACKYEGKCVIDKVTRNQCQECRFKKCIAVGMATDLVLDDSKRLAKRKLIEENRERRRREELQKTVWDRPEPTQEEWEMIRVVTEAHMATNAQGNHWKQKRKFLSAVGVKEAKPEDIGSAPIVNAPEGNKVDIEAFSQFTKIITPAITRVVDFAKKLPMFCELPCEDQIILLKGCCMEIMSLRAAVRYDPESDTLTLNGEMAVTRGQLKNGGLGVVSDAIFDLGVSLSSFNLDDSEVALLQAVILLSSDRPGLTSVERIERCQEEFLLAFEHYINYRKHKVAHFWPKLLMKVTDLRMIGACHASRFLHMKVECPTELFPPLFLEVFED
# Procedure: ATG_XSP1_multi-species_TRANS is a cell-based, multiplexed assay created by modifying the existing Attagene TRANS-FACTORIAL system to include a panel of nuclear receptors from some or all the following species: human (Homo sapiens), mouse (Mus musculus), frog (Xenopus laevis), zebrafish (Danio rerio), chicken (Gallus gallus), and turtle (Chrysemys picta). The ECOTOX-FACTORIAL format uses HepG2, a human liver cell line, with measurements taken at 24 hours after chemical dosing in a 24-well plate. Xsp1 included 3 nM 6-alpha-fluorotestosterone to partially stimulate the androgen receptor.ATG_zfTRb_XSP1 is one of 29 assay components measured or calculated from the ATG_XSP1_multi-species_TRANS assay. It is designed to make measurements of mRNA induction, a form of inducible reporter, as detected with fluorescence intensity signals by Reverse transcription polymerase chain reaction (RT-PCR) and Capillary electrophoresis technology.The assay endpoint ATG_zfTRb_XSP1 was analyzed in the positive analysis fitting direction relative to DMSO as the negative control and baseline of activity. […] Furthermore, this assay endpoint can be referred to as a primary readout, because this assay has produced multiple assay endpoints where this one serves a reporter gene function. […]
# [8] = ATG_XTT_Cytotoxicity_XSP1: Cytotoxicity Assessment in the Attagene TRANS-FACTORIAL Multi-Species (XSP1) HepG2 Assay (AID 2283810)
# Outline: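 XTT viability readout taken at 24 hours post-dosing in HepG2 liver cells co-treated with 3 nM 6-alpha-fluorotestosterone. Signal loss relative to DMSO controls reflects cytotoxicity.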
# [9] = ATG_M_06_XSP2: Attagene TRANS-FACTORIAL Multi-Species (XSP2) HepG2 Assay for M06 Transcription Factor (Internal Marker) (AID 2283811);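 note: internal background marker reporter mRNA measured by RT-PCR and capillary electrophoresis; hits are increases in signal above the DMSO baseline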
# Outline: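 HepG2, multiplexed reporter transfection; 24 h dosing; AR stimulated with 3 nM 6-alpha-fluorotestosterone + 1.5 nM norgestrel; RNA → RT-PCR → 6-FAM primer extension → HpaI → CE. Positive direction vs DMSO.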
# [10] = tested on: turtle Estrogen Receptor (ERa), gene 101933533; experiment: ATG_trERa_XSP2: Attagene TRANS-FACTORIAL Multi-Species (XSP2) HepG2 Assay for turtle Estrogen Receptor (ERa) (AID 2283812);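 note: human HepG2 liver cells transiently expressing turtle ERa-Gal4 chimeric receptor; actives raise reporter signal above DMSO so AC50 reflects agonist activity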
# Outline: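 HepG2 cells transiently transfected with GAL4-UAS reporter units expressing turtle ERa-Gal4 chimera. Reporter mRNA measured after 24 h dosing by RT-PCR, fluorescent labelling and capillary electrophoresis; gain of signal fitted versus DMSO.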
structure (smiles),measurement,setting,value
O=P(OC(CCl)CCl)(OC(CCl)CCl)OC(CCl)CCl,AC50,[1],25.8 µM (active)
same,AC50,[2],0.447 µM (active)
same,outcome,[3],inactive
same,outcome,[4],inactive
same,outcome,[5],inactive
same,outcome,[6],inactive
same,outcome,[7],inactive
same,outcome,[8],inactive
same,outcome,[9],inactive
same,outcome,[10],inactive
Oc1ccc2c(c1)-c1ccccc1C2,outcome,[9],inactive
same,AC50,[10],6.32 µM (active) and 3.91 µM (active)
Clc1nc(Cl)c(Cl)c(Cl)c1Cl,AC50,[10],26.2 µM (active) and 151 µM (active)

# From PubChem BioAssay (EPA / NIEHS)
